Laboratory results taken from publication PMC12864922, “TDP-43 directly inhibits mRNA accumulation in neurites through modulation of mRNA stability”.
Over roughly 9,900 sequences, “r (bound/input frequency ratio)” has its median near 0.7; the highest 2% begin near 6.5. For the sample, the highest values were picked, then their nearest neighbours and some sequences at random.

B1: ENSMUSG00000032194.202|Kank2|53:57 (ssRNA)
RNA: GGGAGUUCUACAGUCCGACGAUCGCUUCGAUAUCCGCAUGCUAGACAGGCUGCACCUUUCUCUAACUGGGGUUCCUUUCUGGCCCCAGGAUCUCACACACGUUCGUGGGGGGAUUUUGUUGUUGUUUCUUUGUUUCUUUUCUUCAUAAAGAAGAAAAAGGAAACAACUUCUAGAUGUGCCUUGCGAUAGGGAGGACUUUGUCCUCUCAAGUCUCCCUGUCGUAUCCAGAUCACAGCUGAACCCACUGGGCCUUGGCGCCAAACCUCAGCAGGGCAGCAUUGAGACUCAUGGACUAAAGGAAAGCUCUUGCGGUCGCACUAGUGUGGAAUUCUCGGGUGUCAAGG
B2: ENSMUSG00000022095.275|Fam160b2|1:15;62:66;198:203 (ssRNA)
RNA: GGGAGUUCUACAGUCCGACGAUCGCUUCGAUAUCCGCAUGCUACACACACACACACACAGAGAGAGAGAGAGAGAGAGAGAGCUGUGAGUACACAUGGGUGCUGCACACGGACAGGAGCAGAUCUUGGUGGAGUGGGUCUACACUUGAGAUUUGUACUCGUUUGAGAGGCUGGGCAAUACUCAAUGCACUUUGGCAUUUGCAUGGUGUCUUCACAACAGCACAGCAAUAAACAUUGUGAUACACACGACAUGCUGACUCUCCCCAGUCUGCUUUUCUUUUCCCCAAGCUUUUCUGCCCCUGUACUCUUGCGGUCGCACUAGUGUGGAAUUCUCGGGUGUCAAGG
B3: ENSMUSG00000061578.1471|Ksr2|12:16 (ssRNA)
RNA: GGGAGUUCUACAGUCCGACGAUCGCUUCGAUAUCCGCAUGCUAUGGAUGGAUAGCAUACUGAAUAAAUGGAUGGAUGGAUGGAUUGAUUUGUGAAUGAAUGGAUGAAUGGAUGGGUAGGUGGGUGGAUGCAUAGGCAAGUAGAUGAAUGAAUAUGUGGGUAGAAGGGUGAGUGGGUGGAUGAAUGGAUGGAUAGGUUGGUAGGUUAAUGUAUUCGUGGAUGGGUGAAUGGAUGGAUGGAUAGAUAGAUGGGAAGGUGGAUGGACAGAUGGAUGGAUGGAUAGAUAGAUGGACAGGUGGUUGGUCUCUUGCGGUCGCACUAGUGUGGAAUUCUCGGGUGUCAAGG
B4: ENSMUSG00000061578.1474|Ksr2 (ssRNA)
RNA: GGGAGUUCUACAGUCCGACGAUCGCUUCGAUAUCCGCAUGCUAAAUAAAUGGAUGGAUGGAUGGAUUGAUUUGUGAAUGAAUGGAUGAAUGGAUGGGUAGGUGGGUGGAUGCAUAGGCAAGUAGAUGAAUGAAUAUGUGGGUAGAAGGGUGAGUGGGUGGAUGAAUGGAUGGAUAGGUUGGUAGGUUAAUGUAUUCGUGGAUGGGUGAAUGGAUGGAUGGAUAGAUAGAUGGGAAGGUGGAUGGACAGAUGGAUGGAUGGAUAGAUAGAUGGACAGGUGGUUGGUGGAUAAAUGAGUGAAUGACUCUUGCGGUCGCACUAGUGUGGAAUUCUCGGGUGUCAAGG

Each binder was assayed against TDP-43 (Homo sapiens, UniProt Q13148 1-414) (assay: RNA Bind-n-Seq with designed 260-mer pool; 25 mM Tris-HCl, 150 mM KCl, 3 mM MgCl2, BSA (printed 500 mg/mL), 20 units/mL SUPERase IN; pH not stated; 500 nM RNA pool, 1 h, 4 C; TDP-43 5, 50, 500 nM; high values mean tight binding). Conditions: protein: recombinant; tags: SBP (GST cleaved off with PreScission; pGEX-GST-SBP).
Summary of the method: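 For each oligo, R gives binding as its mapped-read-normalized abundance after pulldown divided by its abundance in input. Bead-captured SBP-tagged TDP-43 (5, 50 or 500 nM) was incubated with 500 nM of an in vitro-transcribed 260-nt 3′ UTR oligo pool for 1 h at 4 °C in 25 mM Tris-HCl, 150 mM KCl, 3 mM MgCl2, BSA and SUPERase IN on streptavidin beads. Washed, biotin-eluted RNA was reverse transcribed, PCR-amplified and sequenced.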

Chain of TDP-43 (Q13148 whole entry): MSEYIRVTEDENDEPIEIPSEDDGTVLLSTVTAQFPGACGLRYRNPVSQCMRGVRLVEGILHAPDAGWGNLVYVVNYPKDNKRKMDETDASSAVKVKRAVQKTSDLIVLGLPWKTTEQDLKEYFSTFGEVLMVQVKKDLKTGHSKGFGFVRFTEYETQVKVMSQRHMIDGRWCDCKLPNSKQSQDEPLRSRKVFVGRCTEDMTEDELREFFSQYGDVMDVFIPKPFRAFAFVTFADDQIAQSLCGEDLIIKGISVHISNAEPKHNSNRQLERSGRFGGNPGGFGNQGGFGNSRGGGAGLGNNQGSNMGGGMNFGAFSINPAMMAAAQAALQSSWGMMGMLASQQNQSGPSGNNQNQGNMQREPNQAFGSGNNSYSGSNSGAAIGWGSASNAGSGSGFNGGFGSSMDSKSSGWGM

Row | Binder | binding signal
1 | B1 | 0.269 R (bound/input frequency ratio)
2 | B2 | 2.5 R (bound/input frequency ratio)
3 | B3 | 8.75 R (bound/input frequency ratio)
4 | B4 | 3.43 R (bound/input frequency ratio)
